This note sets out measurements from PubChem BioAssay AID431 (Sanford-Burnham Center for Chemical Genomics, 2006).

Among all 63,000 compounds or so, about 1,100 (1.7%) were called active.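 How the source made its calls: active means compounds whose percent cytotoxicity in the single-dose primary screen, scaled between solvent and toxic-drug controls, exceeds 50; inactive means the rest.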 For the sample, actives were picked, then their nearest neighbours and some compounds at random. Potency and affinity values are given separately.

This test is described as follows: cytotoxicity in KRAS-transformed pancreatic duct cells, primary screen, cell-based, fluorescence, HTS (AID 431).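 Further: 0% = DMSO solvent wells and 100% = doxorubicin-treated wells.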 To be noted: HPDE-C7K KRASV12 cells, Alamar Blue viability, 48 h; at 10 µM; active compounds read high. On the technique in general: Resazurin is reduced to fluorescent resorufin, in cell work by metabolically active cells.
Take `CN1CCN(S(=O)(=O)c2ccc(NC(=O)c3ccc(Br)o3)cc2)CC1`: the cytotoxicity was -14.1% (inactive).
Then `COC(=O)c1c(NC(C)=O)sc2c1CCCC2`, with 3.4% (inactive); and `COc1ccc(OC)c(Nc2nc(-c3sc(N)nc3C)cs2)c1`, with 37.6% (inactive); and `Nc1nonc1C(=O)NCCNCc1cc(Br)ccc1OCc1ccccc1F`, with 17.1% (inactive).
As for `COc1ccc2nc(NC(=O)c3cnccn3)sc2c1`, the figure is 4.7% (inactive); as for `COCc1cc(=O)[nH]c(Nc2nc(C)c3ccc(C)cc3n2)n1`, 2.4% (inactive); as for `CCOC(=O)c1c(C)oc2c1c(/C=N/c1ccccn1)c(O)c1ccccc12`, 4.3% (inactive).
As for `O=C(Nc1cccnc1)C1CCCN(S(=O)(=O)c2cccc3nsnc23)C1` (configuration not stated), the figure is -2.5% (inactive).
For `CCOC(=O)CSC(CC)C(=O)Nc1nnc(C(C)C)s1` (configuration not stated), the cytotoxicity is 1.3% (inactive).
Consider `CCOC(=O)c1nc(-c2ccc3c(c2)OCO3)[nH]c1C`, for which the cytotoxicity is 5.4% (inactive).
As for `COc1ccc(C2C3=C(CCCC3=O)Nc3nc(SCc4ccccc4)nn32)cc1OC` (configuration not stated), the figure is -8.6% (inactive); as for `COC(=O)Nc1nc2ccc(C(=O)c3ccccc3)cc2[nH]1`, 67.2% (active); as for `OCCN(CC(O)Cn1ccc2ccccc21)CC(O)Cn1ccc2ccccc21` (configuration not stated), 29.1% (inactive).
For `CCCCCCNC(=O)c1c(O)c2ccccc2[nH]c1=O`, the cytotoxicity was -1.5% (inactive).
Then `O=C(NCc1ccc2c(c1)OCO2)c1nnc(Cc2ccc(Cl)cc2)o1`, with 1.6% (inactive).
As for `CC(C)(C)c1ccc(OCC(=O)NCc2ccco2)c(Br)c1`, the figure is 84.5% (active); as for `Cc1cccc(OCC(O)Cn2c(NCc3cccnc3)nc3c2c(=O)[nH]c(=O)n3C)c1` (configuration not stated), -23.4% (inactive).
As for `CCN1CCCC1CNc1ncnc2c1[nH]c1ccc(Cl)cc12` (configuration not stated), the cytotoxicity is 10.9% (inactive).
Then `CCCn1c(SCCN2C(=O)c3ccccc3C2=O)n[nH]c1=O`, with 2.1% (inactive); and `COC(=O)c1cn(NC(=O)c2cccc(N(C)C)c2)c(=O)c2ccccc12`, with -1.6% (inactive); and `CCOc1nc(-c2ccccc2)ccc1-c1noc(-c2ccc(OC)c(OC)c2)n1`, with 20.5% (inactive).
With `NS(=O)(=O)c1ccc(S(=O)(=O)N(Cc2ccccc2F)CC2CCCO2)cc1` (configuration not stated), the cytotoxicity is 4% (inactive).
Turning to `O=S(=O)(Nc1cccc2cccnc12)c1ccc(S(=O)(=O)N2CCCC2)cc1`, the cytotoxicity is 70.3% (active).
As for `COc1cccc(N2CCN(Cc3nc4ccccc4c(=O)[nH]3)CC2)c1`, the figure is 4.2% (inactive); as for `CCC(c1nnnn1C1CCCCC1)N1CCN(C2CCCC2)CC1` (configuration not stated), 3.5% (inactive); as for `COc1ccc(OC)c(S(=O)(=O)n2nc(-c3ccccc3)cc2N)c1`, -10.9% (inactive).
Then `CC1CCCN(S(=O)(=O)c2ccc(C(=O)Nc3nnc(-c4ccccc4Cl)o3)cc2)C1` (configuration not stated), with 63.8% (active); and `Oc1ccccc1-c1nc(NCCN2CCOCC2)c2ccccc2n1`, with 59.3% (active).
Then `CCOC(=O)C(Cc1ccccc1)NC(=O)CCc1c(C)nc2ncnn2c1C` (configuration not stated), with -0.7% (inactive); and `CCOc1ccc(-c2nnn(CC(=O)Nc3cc(OC)cc(OC)c3)n2)cc1OCC`, with -1.3% (inactive).
With `CCOc1cc(N2CCOCC2)c(OCC)cc1NC(=O)COc1cccc2cccnc12`, the cytotoxicity is 51% (active).
In the case of `COc1cc(OC)cc(-c2nnc(Nc3nc4c(F)cccc4s3)o2)c1`, the cytotoxicity is 5.5% (inactive).
For the compound `CCC(C)C(NC(=O)c1ccccc1NC(=O)c1ccco1)C(=O)O` (configuration not stated), the cytotoxicity was 1.4% (inactive).
As for `COc1ccc(C(=O)Nc2cccc(C)c2)cc1S(=O)(=O)N1CCOCC1`, the figure is 15.9% (inactive); as for `CCN(CC)CCNC(=O)C1CCC(=O)N(c2ccc(OC)cc2)C1c1ccc(F)cc1` (configuration not stated), 5.4% (inactive).
As for `O=C(Cn1c(=O)oc2ccccc21)N1CCCCC1`, the figure is -21% (inactive); as for `Cc1cccc(NC(=O)CSc2n[nH]c(-c3ccncc3)n2)c1`, -6.1% (inactive).
Then `CC(=O)Nc1ccc(S(=O)(=O)N(C)c2ccc(O)cc2)cc1`, with -12.1% (inactive); and `COC(=O)c1ccccc1NC(=O)c1ccc(COc2ccccc2)o1`, with 10.5% (inactive).
`COCC(C)NC(=O)CCS(=O)(=O)c1nc(-c2ccc(OC)cc2)cc(C(F)(F)F)n1` (configuration not stated): the cytotoxicity is 52.3% (active).
As for `N#CC1=C2SCN(c3ccc(F)cc3)CN2C(=O)CC1c1cccc(F)c1` (configuration not stated), the figure is 1.2% (inactive); as for `CCc1ccc(-c2cn3nc(C)c(C)nc3n2)cc1`, -7.6% (inactive); as for `On1cnnc1-c1ccccc1`, -12.7% (inactive).
Then `COC(=O)Cc1ccc(NC(=O)c2ccc(Br)o2)cc1`, with 8.9% (inactive); and `CC1(C)CC(=O)C2=C(C1)NC(SCC(=O)Nc1ccccc1)=C(C#N)C2c1ccco1` (configuration not stated), with -6.1% (inactive).
As for `COc1ccc(OC)c(NC(=O)c2cc3ccccc3o2)c1`, the figure is -12.4% (inactive); as for `CC1CCc2c(nc3ncnn3c2N2CCN(c3ccccc3F)CC2)C1` (configuration not stated), -5.6% (inactive); as for `Cc1cc(C2=CC(C)(c3cc(C)oc3C)Nc3nc(C(F)(F)F)nn32)c(C)o1` (configuration not stated), 56.2% (active).
With `CCOC(=O)Cn1cnc2c(nnn2Cc2ccc(Cl)cc2)c1=O`, the cytotoxicity was -1% (inactive).
Then `COc1ccc(C(=O)CSC2=C(C#N)C3(CCCCC3)C(C#N)=C(N)N2)cc1`, with 30.1% (inactive); and `CCOC(=O)C1CCN(S(=O)(=O)c2ccc3c(c2)CCCN3C(C)=O)CC1`, with -5.4% (inactive); and `Cc1nc(NCCCN2CCOCC2)c2oc3ccccc3c2n1`, with 6.7% (inactive).
For `Cc1ccccc1OCC(O)Cn1c(SC(C)C)nc2c1c(=O)[nH]c(=O)n2C` (configuration not stated), the cytotoxicity is -16.9% (inactive).
Then `COc1cc(Cl)c(C)cc1NC(=O)CSc1nc2ccccc2o1`, with -5.2% (inactive).
Then `c1ccc(CSc2nnc(-c3c[nH]c4ccccc34)o2)cc1`, with 1.1% (inactive); and `CNc1sc(C(=O)c2cccs2)c(N)c1-c1nc2ccccc2s1`, with 33.2% (inactive); and `COc1cc(C(=O)O)ccc1OC(C)=O`, with -2.6% (inactive).
As for `CCOc1ccccc1Nc1ccc(C(=O)O)cc1NC(C)=O`, the figure is 0.6% (inactive); as for `COc1ccc2c3c(cccc13)OCC2=O`, 18.6% (inactive); as for `COc1ccc(-c2nnc(SCCc3ccccc3)n2N)cc1`, 4.3% (inactive).
Consider `CC(CC(=O)O)CC1=NS(=O)(=O)c2ccccc2N1` (configuration not stated), for which the cytotoxicity is -8.6% (inactive).
Then `CCN1CCN(CC(=O)n2c3c(c4ccccc42)CC(C)CC3)CC1` (configuration not stated), with 16.2% (inactive); and `COc1ccc(NC(=O)c2ccc(COc3ccccc3Br)o2)cc1OC`, with 40.4% (inactive).
As for `Cc1ccc(Nc2nc(CSc3nnnn3-c3ccccc3)cc(=O)[nH]2)cc1`, the figure is 23.4% (inactive); as for `Cc1ccc(N(CC(=O)Nc2ccc3c(c2)OCCO3)S(=O)(=O)c2c(C)n[nH]c2C)cc1`, 9.8% (inactive).
As for `Cc1ccc(S(=O)(=O)C(C#N)c2nc3ccccc3nc2N2CCCC2)cc1` (configuration not stated), the cytotoxicity is 34.2% (inactive).
As for `CCOC(=O)CS(=O)(=O)c1nc(-c2ccccc2)cc(C(F)(F)F)n1`, the figure is 34.5% (inactive); as for `CN(c1ccccc1C(=O)NCc1ccco1)S(C)(=O)=O`, 3.4% (inactive).
Then `CC(C)Oc1ccccc1C1CC(=O)Nc2cc3c(cc21)OCO3` (configuration not stated), with 42.7% (inactive); and `C=C(C)COc1ccc(-c2ncncc2Oc2ccc(OC)cc2)c(O)c1`, with 17.6% (inactive).
As for `COc1cccc(CNC(=O)C2CCN(Cc3cnn(-c4ccccc4)c3-n3cccc3)CC2)c1`, the figure is 5.5% (inactive); as for `Cc1cc(C)c2c(c1)cc(C)c1nnc(SCC(=O)Nc3cc(C)on3)n12`, 22.6% (inactive).
As to `COc1ccc(C(=O)n2c(-c3ccco3)nc3ccccc32)cc1`, the cytotoxicity is 58.3% (active).
As for `CCOC(=O)c1sc2nc(NC(=O)C(C)(C)C)sc2c1C`, the figure is 2.1% (inactive); as for `CC(C)(C)NC(=O)CSc1nsc(SCC(=O)NC(C)(C)C)c1C#N`, 11.8% (inactive); as for `Nc1c(C(=O)NC2CCCCC2)c2nc3ccccc3nc2n1/N=C/c1ccco1`, 4.7% (inactive).
Then `Cc1nn(-c2ccccc2)c2nc(N)c(C#N)c(-c3ccc(F)cc3)c12`, with 10.8% (inactive); and `FC(F)(F)c1cc(-c2ccco2)nc(-n2nnc3ccccc32)n1`, with 3.9% (inactive); and `OCCNCC(O)Cn1ccc2ccccc21` (configuration not stated), with -4.4% (inactive).
Then `Clc1ccc(-n2cnnn2)cc1`, with -0.1% (inactive); and `CC(C)(C)OC(=O)NCCc1nnc(SCC(=O)c2ccc(Cl)cc2)o1`, with 3.8% (inactive).
Consider `Cc1[nH]c2ccc(-c3nnc(SCC(=O)c4ccccc4F)o3)cc2c1C`, for which the cytotoxicity is 78.5% (active).
As for `CC1Cc2ccccc2N1C(=O)CN1C(=O)NC(C)(c2ccc3c(c2)OCCO3)C1=O` (configuration not stated), the figure is 1.8% (inactive); as for `CC(=O)NCCCc1c[nH]c2ccc(Cl)cc12`, 5.3% (inactive).
Then `COC(=O)C1=C(N)Oc2cc(C)oc(=O)c2C1c1ccncc1` (configuration not stated), with -2.1% (inactive); and `Oc1ccc(CN2CCN(Cc3ccccc3)CC2)c2cccnc12`, with 6.1% (inactive); and `Cc1ccc2c(COn3nnc4ccc(S(=O)(=O)N(C)C)cc43)cc(=O)oc2c1C`, with 2.9% (inactive).
As for `CCOC(=O)c1c(NC(=O)c2ccco2)sc2c1CCCCC2`, the figure is 11.4% (inactive).
On to `COc1ccc(S(=O)(=O)N(CC(=O)O)c2ccccc2)cc1`, for which the cytotoxicity was 8.5% (inactive).
Then `COc1cc2c(O)c3c(c(-c4ccc5c(c4)OCO5)c2cc1OC)C(=O)OC3`, with 99.9% (active); and `COn1cnnc1-c1ccccc1`, with -14.1% (inactive); and `CCOC(=O)c1ccc(NC(=O)CCc2nc(-c3ccccc3)no2)cc1`, with -8% (inactive).
Then `COc1ccc(OC)c(NC(=O)CN(c2ccc(C)cc2)S(=O)(=O)c2c(C)noc2C)c1`, with 1.7% (inactive); and `CCC(=O)Nc1ccc(C(=O)n2nc(C)cc2C)cc1`, with 10.7% (inactive).
Then `CC(=O)Nc1ccc(-c2cn3ccsc3n2)cc1`, with 6.9% (inactive); and `Cc1ccc(C(=O)NCCCC(=O)O)o1`, with -5% (inactive).
Consider `COc1ccccc1N1CCN(C(=O)c2ccc(NC(C)=O)cc2)CC1`, for which the cytotoxicity is -1.4% (inactive).
